From PubChem BioAssay (EPA / NIEHS) come the findings set out here.

Results filed as inconclusive are left out. A structure can be active in one record and inactive in another. The source made the active and inactive calls. The calls were made as follows: active = hit-call score of the fitted dose curve at least 0.9, where 1 is the maximum; inconclusive = response in the unintended direction; inactive = score below 0.9.

Broadly, the AC50 is the concentration at which the activity in the assay is half-maximal.

A short description of this test: CCTE_Simmons_CellTiterGLO_HEK293T: Viability Assessment in CCTE's Assays for Thyroperoxidase (TPO) Inhibition, Simmons Lab (AID 2283665).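 As to AC50: cells exposed to compound for 24 h before readout; actives reduce ATP signal below DMSO vehicle meaning cytotoxicity.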 The essentials: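 ATP depletion measured in HEK293T cells after 24 h dosing (8 concentrations, 5 nM–87.5 uM final; DMSO 0.5%) using CellTiter-Glo luminescence; curves fit for loss of signal against DMSO baseline.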
In general terms: Cellular ATP, detected with luciferase, serves as a proxy for viable cell number.
Take `N#CSCSc1nc2ccccc2s1`: the AC50 is 9.18 µM (active). Turning to `CC(C)(c1ccc(O)cc1)c1ccc(O)cc1`, the call was inactive. As for `O=C(c1ccc(O)cc1O)c1ccc(O)cc1O`, the compound was called inactive. Regarding `CC(C)CCCCCCc1ccc(O)cc1`, the AC50 was 6.47 µM (active). In the case of `S=C(S)NCCNC(=S)S.[Mn+2].[S-]C([S-])=NCCN=C([S-])[S-].[Zn+2]`, the outcome was inactive. With `CCCCOCCOCCOCc1cc2c(cc1CCC)OCO2`, the compound was called inactive. With `CCOC(=O)C(C)Oc1ccc(Oc2nc3ccc(Cl)cc3o2)cc1` (configuration not stated), the call was inactive.
